In PubChem BioAssay (EPA / NIEHS):
Results filed as inconclusive are left out. Activity calls are given as the source filed them. How the source made its calls: active means hit-call score of the fitted dose curve at least 0.9, where 1 is the maximum; inconclusive means response in the unintended direction; inactive means score below 0.9.

What was measured:
[1] = TOX21_p53_BLA_p2_viability: Viability Assessment in the Tox21 HCT-116 p53 Agonism Beta-lactamase Assay, Phase 2 (AID 2283591);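 further: actives lower the ATP signal meaning cytotoxicity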
Method in brief: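 HCT-116 p53-bla cells (4000/well) rested 5 h at 37C, then received compounds in DMSO (217-fold dilution) for 16 h at 37C, 5% CO2. After the CCF4 read, CellTiter-Glo was added; ATP luminescence was read after 30 min at room temperature.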

[2] = TOX21_p53_BLA_p3_viability: Viability Assessment in the Tox21 HCT-116 p53 Agonism Beta-lactamase Assay, Phase 3 (AID 2283593);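 further: cells exposed to compound for 16 h before reading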
Method in brief: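 HCT-116 cells (4000/well) rested 5 h at 37C, then got DMSO compounds by pin tool (217-fold dilution) for 16 h at 37C, 5% CO2. After the bla read, CellTiter-Glo was added and luminescence read at 30 min, room temperature.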

[3] = TOX21_p53_BLA_p5_viability: Viability Assessment in the Tox21 HCT-116 p53 Agonism Beta-lactamase Assay, Phase 5 (AID 2283600)
Method in brief: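 Decreased CellTiter-Glo luminescence denotes lost viability. Exposure: 16 h at 37C, 5% CO2, with compounds from DMSO stocks diluted 217-fold in wells of 4000 cells.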

[4] = target: Cellular tumor antigen p53 (Homo sapiens) (UniProt P04637); assay: TOX21_p53_BLA_p4_ratio: Tox21 HCT-116 p53 Agonism Beta-lactamase Assay, Ratio, Phase 4 (AID 2283601)
Cellular tumor antigen p53 (Homo sapiens), sequence (P04637 whole entry, looked up): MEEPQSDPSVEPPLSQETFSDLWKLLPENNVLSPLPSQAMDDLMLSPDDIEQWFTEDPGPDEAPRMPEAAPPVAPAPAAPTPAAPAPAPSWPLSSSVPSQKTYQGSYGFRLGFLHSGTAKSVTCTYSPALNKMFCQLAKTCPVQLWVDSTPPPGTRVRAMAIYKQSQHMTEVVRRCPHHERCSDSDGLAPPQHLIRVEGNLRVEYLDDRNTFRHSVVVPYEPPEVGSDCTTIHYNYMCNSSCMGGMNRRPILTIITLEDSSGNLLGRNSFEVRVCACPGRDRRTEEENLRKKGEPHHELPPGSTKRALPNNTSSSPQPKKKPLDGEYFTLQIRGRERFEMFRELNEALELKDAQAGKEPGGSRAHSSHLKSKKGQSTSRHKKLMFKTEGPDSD
Method in brief: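 HCT116 cells carrying an inducible beta-lactamase reporter were plated at 4000 cells/well, rested 5 h, then exposed to compounds in DMSO (217-fold dilution) for 16 h at 37C. CCF4-AM substrate was loaded 2 h at room temperature; 460/530 nm emission ratio scored gain-of-signal versus DMSO.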

[5] = target: Cellular tumor antigen p53 (Homo sapiens) (UniProt P04637); assay: TOX21_p53_BLA_p3_ratio: Tox21 HCT-116 p53 Agonism Beta-lactamase Assay, Ratio, Phase 3 (AID 2283596)
Method in brief: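 Cells were seeded at 4000/well, rested 5 h at 37C, then dosed with DMSO compound solutions (217-fold dilution) for 16 h. CCF4-AM substrate was loaded for 2 h at room temperature, and the 460/530 nm emission ratio was fitted for gain of signal versus DMSO.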

[6] = TOX21_p53_BLA_p4_viability: Viability Assessment in the Tox21 HCT-116 p53 Agonism Beta-lactamase Assay, Phase 4 (AID 2283597);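 further: hits lower the luminescence signal meaning cytotoxicity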
Method in brief: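 4000 HCT116 cells per well; 5 h attachment; compounds from DMSO, 217-fold dilution; 16 h at 37C. Then CCF4-AM, 2 h RT, followed by CellTiter-Glo, 30 min RT, luminescence. Decrease = cytotoxicity.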

Measured: outcome

CC=C(CC)C(=O)NC(N)=O
inactive: [1] | [2] | [3] | [4]

CCN(CC)C(=O)N[C@H]1C[C@@H]2c3cccc4[nH]cc(c34)C[C@H]2N(C)C1
inactive: [1] | [2] | [5] | [3]

Nc1ccccc1Cl
inactive: [1] | [5]

O=C1NCN(c2ccccc2)C12CCN(CC1COc3ccccc3O1)CC2 (stereo not drawn)
inactive: [1] | [2] | [3]

C#CCOC(C(=O)OCCN(C)C)(c1ccccc1)c1ccccc1
inactive: [1] | [2] | [6] | [3] | [4]
